From PubChem
Shown are actives, neighbours in structure and some others; about 1.6% of the full set was active somewhere.
FUS yeast rescue: suppressors of FUS proteinopathy in yeast; S. cerevisiae FUS-expressing, growth rescue, OD600, 24 h; Potency, µM (series often up to 76.6 µM), actives largely listed as activators; 390,000 tested, 0.24% active; note: nearly all actives have a fitted effect of over 55% in size
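Absorbance at 600 nm, taken 24hr after compound addition, measured rescue of FUS-yeast growth at 30C. Induction used 2% galactose with seeding at OD 0.005. Controls: CP55940 from 92uM final, DMSO only.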
12-LOX inh: inhibitors of human 12S-lipoxygenase ALOX12. P18054. purified 12hLO, xylenol orange hydroperoxide absorbance. Potency, µM (top dose mostly 108 µM), most hits filed as inhibitors. 580,000 tested, 1.1% active
Target sequence (P18054 whole entry, looked up): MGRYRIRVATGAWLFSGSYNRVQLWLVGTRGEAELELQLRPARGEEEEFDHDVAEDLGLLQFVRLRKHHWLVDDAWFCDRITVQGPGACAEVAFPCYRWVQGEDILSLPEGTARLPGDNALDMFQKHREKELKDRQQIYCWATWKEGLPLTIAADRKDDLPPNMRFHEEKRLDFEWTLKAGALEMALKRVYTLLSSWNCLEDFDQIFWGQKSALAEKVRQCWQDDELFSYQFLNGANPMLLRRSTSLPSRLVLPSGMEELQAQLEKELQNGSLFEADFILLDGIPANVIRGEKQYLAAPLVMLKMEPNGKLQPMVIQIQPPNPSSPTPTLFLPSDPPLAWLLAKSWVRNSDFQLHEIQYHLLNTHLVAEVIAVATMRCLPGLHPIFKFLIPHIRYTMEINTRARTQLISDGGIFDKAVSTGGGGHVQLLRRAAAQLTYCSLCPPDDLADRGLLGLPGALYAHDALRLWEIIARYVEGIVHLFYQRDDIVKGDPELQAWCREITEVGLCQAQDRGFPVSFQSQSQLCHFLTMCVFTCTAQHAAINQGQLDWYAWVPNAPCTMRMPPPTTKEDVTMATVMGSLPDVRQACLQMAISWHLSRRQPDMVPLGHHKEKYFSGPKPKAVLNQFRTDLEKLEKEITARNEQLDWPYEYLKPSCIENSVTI
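Hydroperoxide product was detected by ferrous iron/xylenol orange as the 573 to 405 nm absorbance ratio. Arachidonic acid at 40 uM (final) was turned over for 30 min at room temperature by 150 nM human 12hLO, pH 7.0 Hepes buffer, after 15 min compound preincubation.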
gsp antagonist: antagonizes gsp, the McCune-Albright syndrome mutation; gsp-mutant cells, cAMP HTRF, 30 min; Potency, µM (highest dose often 76.9 µM), usual class: inhibitors; 340,000 tested, 0.4% active; AID 624288; calls by dose curve; cell line not stated here;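 note: intracellular cAMP measured with PDE inhibitor Ro 20-1724 present during compound exposure; nearly all actives have a fitted effect of over 65% in size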
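Measurement of cellular cAMP by homogeneous time-resolved fluorescence following a 30 min compound exposure at 37C. The PDE inhibitor […] was present throughout; the assay buffer was DPBS with 0.05% BSA and 0.005% Tween 20.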
Mito fusion yeast: blocks mitochondrial division or promotes mitochondrial fusion; S. cerevisiae fusion-defective mutant growth rescue, CellTiterGlo 48 h; 320,000 tested, 0.23% active; Potency, µM (series often up to 46.1 µM), actives largely listed as activators; note: nearly all actives have a fitted effect of over 45% in size
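Growth-rescue viability read-out: after 48 h at the non-permissive 37C in glycerol/ethanol YPEG, yeast mitochondrial fusion mutants are measured by CellTiterGlo luminescence; compounds (23 nl pinned per well) restoring growth score as division inhibitors or fusion activators.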
gsp ag: gsp mutant agonism; gsp mutant cells, cAMP HTRF, 30 min; Potency, µM (top dose mostly 76.9 µM), most hits filed as activators; 340,000 tested, 0.13% active; AID 624287; active = well fitted activation curve with a large enough effect; inconclusive = small, poorly fitted or top-dose-only effect, or another doubt; inactive = no such curve, though single readings can be large or run the other way; cell line not stated here;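 note: phosphodiesterase inhibitor Ro 20-1724 added with compounds to block cAMP breakdown; nearly all actives have a fitted effect of over 60% in size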
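Cells stably selected in G418 were plated at 2000/well, grown 16-24 hr, then given compounds in DMSO with the PDE inhibitor […] (300 uM solution added) for 30 min at 37C; cAMP was read by HTRF.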
Numbers stand for hits; – = inactive; ? = inconclusive; · = no result given; [ ] = dose if it differs, or a comment. Unless noted, calls come from the whole dose curve; as a rule, active = well fitted curve in the direction sought with a large enough effect; inconclusive = small, poorly fitted or top-dose-only effect, or another doubt; inactive = no such curve, though single readings can be large; an effect the other way counts as inactive or inconclusive.

SMILES	FUS yeast rescue	12-LOX inh	gsp antagonist	Mito fusion yeast	gsp ag
Cc1ccc(C(NC(=O)C(C)C)c2cc([N+](=O)[O-])c3cccnc3c2O)cc1 (configuration not stated)	?	15.8µM	–	–	–
COc1ccc(-c2noc(CN(C(=O)c3cc(OC)c(OC)c(OC)c3)C3CCCCC3)n2)cc1	·	–	·	·	·
CC(C)CCN1CCCC2(CNc3ccccc3[S+](=O)([O-])N2)C1 (configuration not stated)	·	–	·	·	·
Cc1ccc([N+](=O)[O-])cc1N=Nc1c(C)[nH]n(C(N)=S)c1=O	–	–	–	–	–
Cc1cc(C)c2c(CN3CCC(C)CC3)cc(=O)oc2c1	–	45µM	–	–	–
Cc1ccc(NC(=O)C(C)OC(=O)c2ccc(NC(=O)CC#N)cc2)cc1S(=O)(=O)N1CCOCC1 (configuration not stated)	14µM	?	–	–	–
O=C(Nc1cccc(C(F)(F)F)c1)c1nc2ccccc2nc1N1CCOCC1	·	–	·	·	·
Cc1ccc(S(=O)(=O)Cc2ccc(C(=O)N3CCN(c4cccc(Cl)c4)CC3)o2)cc1	?	–	·	·	·
Cn1cc(C(C(=O)O)N2CCN(c3ncc(Br)cn3)CC2)c2ccc(C(=O)O)cc21 (configuration not stated)	·	–	·	·	·
COc1cccc(-c2coc3cc4oc(=O)c(CCC(=O)O)c(C)c4cc23)c1	–	·	?	22.4µM	–[15.4 µM]
COc1ccc(N2C3=C(C(=O)CC(C)(C)C3)C(c3ccccc3OC)C3=C2CC(C)(C)CC3=O)cc1	–	–	28.2µM	–	?
CNC(=O)c1cccc(NC(=O)c2ccc(N(C)C)cc2)c1	·	–	·	·	·
C/C(=N\NC(=S)Nc1ccccc1C)c1cc2ccccc2o1	–	20µM	–	–	–[15.4 µM]
COC(=O)N1CCc2c(sc(NC(=O)C3COc4ccccc4O3)c2C(N)=O)C1 (configuration not stated)	–	18µM	–	–	–[15.4 µM]
CCCCCCCC(=O)N/N=C/c1ccc([N+](=O)[O-])o1	–	–	–	20µM	–
CC(C)C(=O)N1c2ccccc2NC2=C(C(=O)CC(C)(C)C2)C1c1ccccc1 (configuration not stated)	·	–	·	·	·
Cc1[nH]n2c(=O)cc(-c3ccc(Cl)cc3)nc2c1-c1ccc(F)cc1	·	22µM	·	·	·
CC1CCN(C(=O)c2cccc(S(=O)(=O)N3CCN(c4ccccc4)CC3)c2)CC1	–	–	–	17.8µM	–
COc1ccccc1OCC(=O)/C=C1/N(C)c2ccccc2C1(C)C	–	–	–	–	–[15.4 µM]
COc1ccc(C(NC(=O)NCc2ccccc2)c2ccc(OC)cc2)cc1	·	–	·	·	·
COC(=O)[C@]1(Cc2ccccc2)N[C@H](c2ccc(-c3cccc(Cl)c3)cc2)[C@@H]2C(=O)N(C)C(=O)[C@@H]21	14µM	?	–	–	·
Brc1ccccc1-c1nn2c(Cn3cnc4ccccc43)nnc2s1	·	11µM	·	·	·
Cc1cc2oc(=O)cc(CN3CCCCC3)c2cc1C(C)C	–	?	–	–	–
Cc1ccc(NS(=O)(=O)c2ccc(-c3cnc(C)o3)cc2)c(C)c1	·	–	·	·	·
COc1ccc(CC(=O)Nc2sc3c(c2C(N)=O)CCCC3)cc1OC	–	?	–	–	–
SMILES	FUS yeast rescue	12-LOX inh	gsp antagonist	Mito fusion yeast	gsp ag
CCCN(CCC)C(=O)C1COC2(CCC(C)CC2)N1C(=O)c1ccc(F)cc1 (configuration not stated)	·	–	·	·	·
O=C(c1cc(COc2c(F)cccc2F)on1)N1CCC(c2ccccc2Cl)C1 (configuration not stated)	–	–	–	–	–[15.4 µM]
Cc1ccc(CNCc2cccn2-c2nnc(N3CCCC3)s2)cc1	–	–	·	·	·
C=C(C)CN(CC)C(=O)Cc1csc(C(C)C)n1	·	–	·	·	·
O/N=C1\CCC\C1=C/c1ccco1	–	?	–	–	–
Cn1cccc1CN1CCC2(CC1)COc1ccccc1C(=O)N2	·	56.2µM	·	·	·
CC(Sc1ccc(F)cc1)C(=O)NC(c1ccccc1)c1ccccc1 (configuration not stated)	·	–	·	·	·
Cc1ccc2cccc(NC(=O)c3ccc(N4CCCCC4)c([N+](=O)[O-])c3)c2n1	·	–	·	·	·
O=C(O)CC(Sc1n[nH]c(=S)s1)C(=O)O (configuration not stated)	–	2µM	–	–	–
CC(=O)c1c[nH]c2cc(F)ccc12	·	–	·	·	·
Cn1c(-c2ccccc2)cnc1NCc1ccccc1	–	?	–	–	–
COc1cccc(F)c1-c1ccc(COc2ccc3c(cnn3CCC(=O)O)c2)cc1	·	22µM	·	·	·
CC(C)c1ccc(C2C(C#N)=C(SCC(N)=O)NC3=C2C(=O)CCC3)cc1 (configuration not stated)	·	45µM	·	·	·
COc1ccc(-n2c(SCC(=O)Nc3nccs3)nc3sc4c(c3c2=O)CCN(C)C4)cc1	28.2µM	–	–	–	–
O=C(CCN(Cc1cccs1)CC1CCCO1)Nc1ccccc1 (configuration not stated)	·	–	·	·	·
O=C(C1=C(O)C(=O)N(CC2CCCO2)C1c1cccc(Cl)c1)c1ccco1 (configuration not stated)	?	28.2µM	–	–	?
CCc1ccc(C(CNS(=O)(=O)c2cccs2)N(C)C)cc1 (configuration not stated)	·	–	·	·	·
CN(C)c1ccc(CN2CCC3(CC2)COc2ccccc2C(=O)N3)cc1	·	39.8µM	·	·	·
CCc1ccc2oc(C(=O)Nc3ccc(OC)cc3)cc(=O)c2c1	·	–	·	·	·
COc1cccc(-c2noc(-c3cccc(Br)c3)n2)c1	·	–	·	·	·
CC(=O)OCCCN1c2ccccc2Nc2nnc(-c3ccccc3)cc21	–	–	39.8µM	–	–
COc1ccc(/C=N/NC(=O)c2nnn(-c3nonc3N)c2-c2cccs2)cc1OC	–	–	–	–	–
COc1ccc(NC(=S)NC(=NS(=O)(=O)c2ccc(Cl)cc2)c2ccccc2)cc1	–	32µM	–	·	–
CCCCCNC(=O)Cc1csc2nc(C)c(-c3cc(C)n(-c4cccc(C)c4)n3)c(=O)n12	·	–	·	·	·
CCCC(=O)NCCc1c2n(c3ccc(OC)cc13)CCCc1ccccc1-2	·	·	·	18µM	·
SMILES	FUS yeast rescue	12-LOX inh	gsp antagonist	Mito fusion yeast	gsp ag
CCn1cc(C(=O)c2cc(F)ccc2O)cc1-c1nc2ccccc2c(=O)[nH]1	·	–	·	·	·
CCS(=O)(=O)NCC1(COc2ccc(S(C)(=O)=O)cc2)C[C@@H](O)[C@@H](O)C1 (some centres not stated)	·	12.6µM	·	·	·
CCCCCCCCN1C(=O)[C@@H](CC(=O)N2CCOCC2)C[C@@]2(C(=O)OC)C1=C[C@H](C(C)C)O[C@@H]2C1CC1	8.91µM	·	·	·	·
COc1ccc(CNc2ncc(-c3ccc(Br)cc3)n2C)cc1OC	–	–	–	–	–
O=S(=O)(c1ccccc1)[C@@]1(c2ccc(Br)cc2)C[C@@H]2ON=C(c3ccccc3)[C@@H]2C1	–	–	11µM	–	·
CC1(C)CC(N2CCCC2)=CC(=[N+]2CCCCC2)C1	–	39.8µM	–	–	–
CCCO	·	–	·	·	·
Cc1sc(/N=C/c2ccc(C(C)(C)C)cc2)c(C#N)c1C	·	–	·	·	·
CCC(C)NC(=O)c1ccc2c(c1)N(Cc1cccc(Cl)c1)C(=O)c1ccccc1S2=O (configuration not stated)	?	–	·	–	·
Cc1ccc(-c2cc(C(=O)Nc3ccc(F)cc3)c3ccccc3n2)o1	·	3.16µM	·	·	·
CC(C)CC(COCc1cccc(C(F)(F)F)c1)N1CCN(C(=O)c2cccc(C(F)(F)F)c2)CCC1=O (configuration not stated)	?	?	–	–	–
